Screening results (PubChem BioAssay)
A selection: hits, their analogues and other compounds. The true share with any hit is near 12%.
Pf growth 96h – Primary qHTS for delayed death inhibitors of the malarial parasite plastid, 96 hour incubation; P. falciparum luciferase reporter growth, 96 h; Potency, µM (highest dose often 28.7 µM), for the others: at the top dose activity change, negative = inhibition, hits mostly inhibitors; AID 504834, 2011; actives 6.9% (n = 320,000); also: % is scaled to controls: 0 for no effect and ±100 for the full control effect
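96 h incubation, 37 C, 5% CO2, of luciferase-reporter P. falciparum-infected RBCs (2% hematocrit, 0.05% parasitemia final) with test compounds; endpoint luminescence.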
SARS PLP yeast – qHTS of Yeast-based Assay for SARS-CoV PLP; S. cerevisiae expressing SARS-CoV PLpro, growth rescue; Potency, µM (titrated, usually from 32.9 µM), inactives show top-dose activity, positive = growth rescue, actives largely listed as activators; actives 0.19% (n = 330,000); calls by dose curve; also: 0% is about no effect; nearly all actives have a fitted effect of over 55% in size
Pf growth 48h – Primary qHTS for delayed death inhibitors of the malarial parasite plastid, 48 hour incubation. AID 504832, 2011. actives 5.9% (n = 310,000). Potency, µM (doses to about 28.7 µM), for inactives: top-dose activity change, negative = inhibition, most hits filed as inhibitors. P. falciparum luciferase growth in erythrocytes, 48 h; also: % is scaled to controls: 0 for no effect and ±100 for the full control effect
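Cell-based growth assay: transgenic P. falciparum expressing firefly luciferase, cultured in red cells within RPMI 1640 containing 0.5% w/v Albumax, 24 mM bicarbonate and gentamycin. A drop in luciferase activity indicates inhibition.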
Sm TGR block – qHTS Assay for the Inhibitors of Schistosoma Mansoni Peroxiredoxins. Schistosoma mansoni thioredoxin glutathione reductase (TGR), Q962Y6. Potency, µM (highest dose often 114 µM), inactives show at the top dose activity change, negative = inhibition, actives largely listed as inhibitors. actives 3% (n = 360,000). AID 485364, 2010. purified TGR, DTNB reduction, TNB absorbance 405 nm; also: % is scaled to controls: 0 for no effect and ±100 for the full control effect; nearly all actives have a fitted effect of over 60% in size
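Kinetic colorimetric format: TGR-catalysed, NADPH-driven DTNB reduction monitored via TNB absorbance. Enzyme dispensed at 20 nM; compound exposure 15 min at room temperature before reaction start.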
Active calls of the source: *; ? = inconclusive; / = no result shown. Unless noted, calls follow the shape of the dose curve; as a rule, active = well fitted curve in the direction sought with a large enough effect; inconclusive = small, poorly fitted or top-dose-only effect, or another doubt; inactive = no such curve, though single readings can be large; an effect the other way counts as inactive or inconclusive. Potency is read from the fitted curve at half-maximal effect.

SMILES	Pf growth 96h	SARS PLP yeast	Pf growth 48h	Sm TGR block
COc1cc(NC(=O)c2nnn(Cc3ccc(SC)cc3)c2N)cc(OC)c1	11.7µM*	10.8%	/	-1.4%
COc1ccccc1NC(=O)CN1C(=O)c2cccc3cccc1c23	/	/	/	6.7%
COc1cccc(C2C(C#N)=C(N)OC3=C2C(=O)CC(c2ccco2)C3)c1OCc1ccc(F)cc1 (stereo unspecified)	64.6%	-5.1%	6.57µM*	?
COc1cc2c3nnc(-c4ccc(F)cc4)c-3cn(Cc3cccc(C)c3)c2cc1OC	0.465µM*	0.0%	0.586µM*	-1.8%
COc1cccc(/C=C2\SC(N)=NC2=O)c1OS(=O)(=O)c1ccccc1	43.8%	-4.6%	-10.7%	1.6%
CC(C)(C)c1ccc(OCCC(=O)Nc2cccc(S(=O)(=O)N3CCCC3)c2)cc1	?	2.9%	10.4µM*	6.5%
C/C(CC(=O)Nc1ccc(N(C)C)cc1)=N\NC(=O)c1ccc(C(C)(C)C)cc1	4.15µM*	-5.3%	-6.8%	-20.9%
Cc1cc(C(=O)NC2CC(C)(C)Cc3c2cnn3-c2cccc(F)c2)n(C)n1 (stereo unspecified)	9.28µM*	-0.5%	?	0.8%
CCCc1nnc(NC(=O)Cc2coc3c(C)c(C)ccc23)s1	/	/	/	-1.5%
CCCCOc1ccc(CSC2=NCCN2)cc1[N+](=O)[O-]	13.1µM*	-7.2%	?	-3.7%
CN(C)S(=O)(=O)c1cccc(NC(=S)N/N=C/C(c2ccccc2)c2ccccc2)c1	85.4%	-2.9%	0.0%	-13.5%
O=C(NC1(Cc2ccccc2)CCN(CCc2cccs2)C1=O)c1ccccc1 (stereo unspecified)	?	-4.2%	0.0%	?
Cc1cccc2c1-c1sc(C(=O)Nc3cccc([N+](=O)[O-])c3C)cc1CO2	0.738µM*	21.0%	-4.8%	7.0%
CC1CCCCC1NC(=O)COc1ncnc2sccc12 (stereo unspecified)	?	-7.2%	-2.2%	-3.3%
O=C1NC(c2ccccc2)=N/C1=C/c1ccco1	?	12.3%	35.4%	50.1µM*
Fc1cccc(CCN2CCNC[C@@H]2CC2CCCCC2)c1	?	-11.9%	?	-21.2%
Cc1cc(C)n(C(=O)c2ccc([N+](=O)[O-])cc2Cl)n1	42.1%	3.0%	-3.3%	84.3%
O=C(CSc1ncc2c(n1)-c1ccccc1N(Cc1ccc(Cl)cc1)S2(=O)=O)c1ccccc1	/	/	/	1.0%
O=C(CNC(=O)c1ccccc1)NCC(c1ccco1)N1CCCC1 (stereo unspecified)	/	13.5%	/	/
Cc1c(C)n(CC(O)CN2CCCCCC2)c2ccccc12 (stereo unspecified)	185.1%	-6.8%	?	0.1%
COc1ccc(/C=N/Nc2snc(SC)c2C#N)cc1OC	90.0%	-7.1%	4.15µM*	-14.9%
Cc1cc(C)c2cc(CN(Cc3ccco3)C(=O)NCc3ccccc3)c(=O)[nH]c2c1	14.7µM*	7.1%	0.0%	50.1µM*
CC(=O)OCCN(C)c1cc(SC(C)C)c2nonc2c1[N+](=O)[O-]	-5.1%	4.8%	-17.9%	0.708µM*
O=C(NC1CC(=O)N(c2cccc(F)c2)C1)C1CCCC1 (stereo unspecified)	/	/	/	3.9%
CC(C(=O)NC1CCCC1)N1CCN(Cc2ccccc2)CC1 (stereo unspecified)	75.0%	-1.3%	34.1%	-1.7%
SMILES	Pf growth 96h	SARS PLP yeast	Pf growth 48h	Sm TGR block
c1ccc(C2CC(c3cccs3)=NN2c2ccccc2)cc1 (stereo unspecified)	10.4µM*	0.0%	10.4µM*	2.5%
C/C(=N\NC(=O)c1ccncc1)c1ccc(N2CCOCC2)cc1	-12.6%	1.6%	-2.8%	-2.7%
O=C(NCc1ccccc1Cl)c1ccc2c(c1)NC(=O)C(CS(=O)(=O)Cc1ccc(Cl)cc1)N2 (stereo unspecified)	/	/	/	-18.6%
COC(=O)c1ccc(C(=O)OC)c(NC(=O)/C=C/C(=O)O)c1	-7.7%	-0.2%	24.4%	10µM*
O=C(O)c1ccc(/C=C2\SC(=S)N(Nc3ccccc3)C2=O)cc1	?	-1.6%	-24.3%	3.16µM*
CCOC(=O)C1=C(OCc2ccc(Cl)cc2)C2C=C(C)C=CC2N=C1 (stereo unspecified)	11.7µM*	-6.0%	/	1.2%
Cc1sc2cc(-c3cccc([N+](=O)[O-])c3)c(-c3cccc([N+](=O)[O-])c3)c[n+]2c1C	0.828µM*	-8.4%	0.928µM*	2.4%
C=CC(O)(C#CCN(CC)CC)c1ccccc1 (stereo unspecified)	-14.2%	-0.6%	8.4%	44.7µM*
Cn1c(NN=O)nc2ccccc21	?	0.0%	11.7µM*	8.1%
O=C(Nc1nc(-c2cccc(Br)c2)cs1)Oc1ccccc1	127.7%	-48.8%	111.4%	4.8%
O=C(Nc1nc(-c2cccs2)cs1)c1ccc([N+](=O)[O-])o1	?	-0.5%	?	?
CC(C)c1ccc(S(=O)(=O)c2nnn3c2nc(N2CCOCC2)c2sccc23)cc1	/	/	/	25.9%
C/C(N)=C(/C#N)C(=O)CSc1nc(-c2ccccc2)c(-c2ccccc2)o1	-22.4%	-8.8%	6.8%	8.6%
O=C(Nc1nccs1)c1cc2c(s1)-c1ccccc1OC2	-3.7%	-2.7%	/	-1.4%
O=C(NC12CC3CC(CC(C3)C1)C2)N1CCN(c2ccccn2)CC1	2.2%	-0.7%	11.7µM*	-0.7%
N#C/C(=C/c1cn(-c2ccccc2)nc1-c1cccc(S(=O)(=O)N2CCOCC2)c1)C(=O)NCc1ccco1	-27.1%	10.7%	-8.0%	6.8%
Cc1c(C)[n+](=O)c2c(n1[O-])C(Br)CCC2Br (stereo unspecified)	7.8%	8.3%	3.3%	39.8µM*
Cc1cccc(C)c1NC(=O)c1cn(-c2ccccc2)nc1-c1ccccc1	-42.4%	0.3%	-23.4%	1.9%
O=c1ccc(-c2ccccc2)nn1Cc1c(F)cccc1Cl	/	/	/	8.1%
CC(C)NC(=O)CCS(=O)(=O)c1ccc(Br)s1	0.465µM*	1.4%	38.3%	6.4%
Oc1ccccc1C1NCc2ccccc2-n2cccc21 (stereo unspecified)	26.0%	-0.4%	13.1µM*	12.8%
COc1ccc(-c2cc3c(=O)n(CC(=O)Nc4cccc(Cl)c4)nc(C)n3n2)cc1	?	1.7%	-4.8%	4.4%
Cc1ccc(C(C)C)c(OCC(=O)Nc2ccc3c(c2)nc(CN2CCCC2)n3C)c1	13.1µM*	0.7%	/	0.0%
COc1ccccc1-n1c(/C=C/c2ccc(O)cc2)nc2ccccc2c1=O	-6.8%	-3.5%	13.1µM*	-22.8%
N=C1S/C(=C\c2cccc3ccccc23)C(=O)N1c1ccc(F)cc1	-11.5%	-1.8%	11.7µM*	-1.4%
Cc1ccc(S(=O)(=O)Nc2cc3c(cc2Cl)n(C)c(=O)c(=O)n3C)cc1	/	/	/	2.6%
